Laboratory results reported in PubChem BioAssay (Tox21).
Records with an inconclusive call do not appear. Activity calls are given as the source filed them. Unless noted, the call rests on the fitted dose curve; in most records, active means well fitted curve in the direction sought with a large enough effect in the repeat runs; inconclusive means weak or mixed curves; inactive means no such curve, though single readings can be large; an effect the other way counts as inactive or inconclusive.

Assays:
[1] = qHTS assay for small molecules that induce genotoxicity in human embryonic kidney cells expressing luciferase-tagged ATAD5 (AID 651632); further: nearly all actives have a fitted effect of over 15% in size; further: potency means the concentration at half of the fitted maximal effect
Summary of the method: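 DMSO vehicle served as the control. HEK293T reporter cells, 16 hr at 37C, then 30 min Amplite at room temperature; ATAD5 induction is measured as luciferase activity.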

[2] = qHTS assay for small molecule agonists of the p53 signaling pathway - cell viability (AID 651633; calls by dose curve; further: nearly all actives have a fitted effect of over 30% in size; further: potency means the concentration at half of the fitted maximal effect)
Summary of the method: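 Viability counter-read: CellTiter-Glo luminescence (30 min, room temperature) in the same p53RE-bla plates. These plates had been exposed to compounds for 16 h at 37 C.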

[3] = qHTS assay for small molecule disruptors of the mitochondrial membrane potential - cell viability (AID 720634; calls by dose curve; further: nearly all actives have a fitted effect of over 20% in size; further: potency means the concentration at half of the fitted maximal effect)
Summary of the method: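 Viability of HepG2 cells is scored from ATP content by luminescence; cells are exposed to compound for 1 hr at 37 C and 5% CO2, then dosed with m-MPI dye before the CellTiter-Glo reagent.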

[4] = qHTS assay for small molecule disruptors of the mitochondrial membrane potential (AID 720635); further: potency means the concentration at half of the fitted maximal effect
Summary of the method: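 Mitochondrial membrane potential tracked with Mito-MPS dye, red aggregates (ex 540/em 590 nm) against green monomers (ex 490/em 535 nm). Compound treatment 1 hr at 37C, dye 30 min in HepG2.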

[5] = qHTS assay to test for compound auto fluorescence at 590 nm (red) in HepG2 cells (AID 720674)
Summary of the method: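 Red autofluorescence (Ex/Em 540/590 nm, Rose Bengal sodium equivalents) was measured in HepG2 cells, 2,000 per well in MEM plus 10% FBS, plated overnight at 37 C. Readings were taken 1 hr after adding 23 nL compound or DMSO, at 37 C and 5% CO2.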

[6] = qHTS assay to test for compound auto fluorescence at 535 nm (green) in HepG2 cells (AID 720675)
[7] = qHTS assay to test for compound auto fluorescence at 460 nm (blue) in HEK293 cells (AID 720678)
Summary of the method: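 Blue-channel (Ex/Em 405/460 nm) intensity measured in HEK293 cultures after overnight compound exposure at 37C; signal expressed relative to triamterene. Cells plated 2,000 per well in 10% dialyzed FBS medium and allowed 4-5 hr to attach.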

[8] = qHTS assay to test for compound auto fluorescence at 535 nm (green) in HEK293 cells (AID 720680)
[9] = qHTS assay to test for compound auto fluorescence at 460 nm (blue) in HEK293 cell free culture (AID 720681)
Summary of the method: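 Blue fluorescence (Ex 405/Em 460 nm, triamterene-equivalent) was read immediately after pin transfer of compound or DMSO into medium (DMEM, 10% FBS) without cells.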

[10] = qHTS assay to test for compound auto fluorescence at 535 nm (green) in HEK293 cell free culture (AID 720682)
Summary of the method: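 Read-out: 485/535 nm fluorescence intensity, calibrated against fluorescein. Medium only (DMEM + 10% FBS, no cells); test compound or DMSO vehicle added by pintool before plate reading.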

[11] = qHTS assay to test for compound auto fluorescence at 590 nm (red) in HEK293 cell free culture (AID 720683)
Summary of the method: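 Red-channel autofluorescence of compounds in culture medium (DMEM, 10% FBS), no cells, measured at 540/590 nm. Rose Bengal sodium is the reference fluorophore for equivalence.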

[12] = qHTS assay to test for compound auto fluorescence at 590 nm (red) in HepG2 cell free culture (AID 720684)
Summary of the method: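 No cells present: MEM + 10% FBS only. Compound pinned in, red label read (540/590 nm). Activity = fluorescence equivalent to Rose Bengal sodium.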

[13] = qHTS assay to test for compound auto fluorescence at 460 nm (blue) in HepG2 cell free culture (AID 720685)
Summary of the method: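 Cell-free plates of MEM plus 10% FBS received 23 nL compound or DMSO vehicle; blue-channel (405/460 nm) intensity scored against triamterene as reference fluorophore.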

[14] = qHTS assay to test for compound auto fluorescence at 535 nm (green) in HepG2 cell free culture (AID 720686)
[15] = qHTS assay to test for compound auto fluorescence at 460 nm (blue) in HepG2 cells (AID 720687)
Summary of the method: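 Blue-channel autofluorescence (Ex/Em 405/460 nm, triamterene-equivalent) was measured after 1 hr compound exposure at 37 C, 5% CO2. Cells were HepG2, plated overnight at 37 C in MEM plus 10% FBS.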

[16] = qHTS assay for small molecules that induce genotoxicity in human embryonic kidney cells expressing luciferase-tagged ATAD5 - cell viability (AID 651634; calls by dose curve; further: nearly all actives have a fitted effect of over 25% in size; further: potency means the concentration at half of the fitted maximal effect)
Summary of the method: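 Here HEK293T cells with the ATAD5 luciferase reporter are incubated with test compounds for 15.5 hr, and cytotoxicity is then gauged by measuring protease activity in live cells using fluorescence.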

[17] = qHTS assay to test for compound auto fluorescence at 590 nm (red) in HEK293 cells (AID 720679)
Summary of the method: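 Red-channel autofluorescence (Ex/Em 540/590 nm; Rose Bengal sodium reference) was measured after overnight 37C, 5% CO2 exposure of attached HEK293 cells, 2,000 per well in medium with 10% dialyzed FBS.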

[18] = target: Glucocorticoid receptor (Homo sapiens) (UniProt P04150); assay: qHTS assay to identify small molecule agonists of the glucocorticoid receptor (GR) signaling pathway (AID 720691; active means well fitted activation curve with a large enough effect in the signal ratio in the repeat runs, not every such curve was filed as active; the % refers to the signal ratio; further: potency means the concentration at half of the fitted maximal effect); details: GR-bla HeLa, beta-lactamase reporter ratio, 18 h; activation: at 62.4 µM (top of the series)
Sequence of Glucocorticoid receptor (Homo sapiens) (P04150 whole entry, looked up): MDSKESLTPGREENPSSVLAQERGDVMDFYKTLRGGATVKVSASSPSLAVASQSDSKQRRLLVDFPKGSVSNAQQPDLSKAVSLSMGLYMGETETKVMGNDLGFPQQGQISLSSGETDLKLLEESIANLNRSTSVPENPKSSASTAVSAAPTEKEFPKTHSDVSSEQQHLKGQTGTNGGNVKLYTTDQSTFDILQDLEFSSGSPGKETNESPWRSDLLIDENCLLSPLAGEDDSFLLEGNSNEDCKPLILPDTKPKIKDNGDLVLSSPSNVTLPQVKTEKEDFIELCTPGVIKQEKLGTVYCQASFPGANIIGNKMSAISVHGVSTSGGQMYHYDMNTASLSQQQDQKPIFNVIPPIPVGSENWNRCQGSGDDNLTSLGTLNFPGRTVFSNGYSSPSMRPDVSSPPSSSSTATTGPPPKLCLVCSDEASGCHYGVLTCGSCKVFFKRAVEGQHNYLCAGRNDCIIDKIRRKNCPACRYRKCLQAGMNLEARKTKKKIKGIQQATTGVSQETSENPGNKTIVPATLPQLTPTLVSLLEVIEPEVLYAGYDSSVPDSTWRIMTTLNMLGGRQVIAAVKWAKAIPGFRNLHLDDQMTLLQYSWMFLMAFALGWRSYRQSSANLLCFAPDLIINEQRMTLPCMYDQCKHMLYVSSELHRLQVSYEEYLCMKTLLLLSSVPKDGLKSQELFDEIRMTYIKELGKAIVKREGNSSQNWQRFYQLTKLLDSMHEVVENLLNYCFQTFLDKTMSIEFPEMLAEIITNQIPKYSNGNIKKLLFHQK
Summary of the method: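 Compounds in DMSO, alongside positive controls, were added to GR-bla HeLa reporter cells and incubated 18 h at 37 C; GRE-driven beta-lactamase was detected by fluorescence after 2 h with FRET substrate at room temperature.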

[19] = target: Glucocorticoid receptor (Homo sapiens) (UniProt P04150); assay: qHTS assay to identify small molecule antagonists of the glucocorticoid receptor (GR) signaling pathway (AID 720692; active means well fitted inhibition curve with a large enough effect in the signal ratio in the repeat runs, not every such curve was filed as active; the % refers to the signal ratio; further: potency means the concentration at half of the fitted maximal effect)
Summary of the method: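 In a 1536-well cell format, compounds were added 4 h after seeding GR-bla HeLa cells, together with dexamethasone at 5 nM final; reporter activity was measured by FRET-substrate fluorescence following 18 h at 37 C.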
On the % scale 0 is the no-effect control and ±100 the full control effect.

CCCCCCCC/C=C/CCCCCCCC1=NCCN1CCO
active: Potency [2] 43.3 µM | Potency [3] 54.5 µM | Potency [4] 54.5 µM
inactive: Potency [1] | Potency [5] | Potency [6] | Potency [7] | outcome [8] | Potency [9] | outcome [10] | Potency [11] | Potency [12] | Potency [13] | Potency [14] | Potency [15]

Cc1[nH]nc2c1N=C(c1ccccc1Cl)c1cc([N+](=O)[O-])ccc1N2
active: Potency [1] 1.93 µM | Potency [16] 30.6 µM | Potency [4] 3.06 µM
inactive: Potency [3] | Potency [5] | Potency [6] | Potency [7] | Potency [17] | outcome [8] | Potency [9] | outcome [10] | Potency [11] | Potency [12] | Potency [13] | Potency [14]

CN(C)C(=O)C1(N2CCCCC2)CCN(CC[C@@]2(c3ccc(Cl)c(Cl)c3)CN(C(=O)c3ccccc3)CCO2)CC1
inactive: Potency [1] | Potency [5] | Potency [7] | outcome [8] | Potency [9] | outcome [10] | Potency [11] | Potency [12] | Potency [13] | Potency [14] | Potency [15]
active: Potency [2] 64.1 µM | Potency [16] 64.1 µM

c1cc(C(c2ccc(OCC3CO3)cc2)c2ccc(OCC3CO3)cc2)ccc1OCC1CO1 (centres undefined)
inactive: Potency [1] | Potency [2] | Potency [5] | Potency [6] | Potency [7] | Potency [17] | outcome [8] | Potency [9] | outcome [10] | Potency [11] | Potency [12] | Potency [13] | Potency [14] | Potency [18]
active: Potency [19] 49 µM

CN(C)c1ccc(SC#N)cc1
inactive: Potency [1] | Potency [2] | Potency [16] | Potency [5] | Potency [6] | Potency [7] | outcome [8] | Potency [9] | outcome [10] | Potency [11] | Potency [12] | Potency [13] | Potency [14] | Potency [15] | Potency [18]

CSc1ccc(/C=C2/C(C)=C(CC(=O)O)c3cc(F)ccc32)cc1
active: Potency [2] 26.6 µM
inactive: Potency [1] | Potency [5] | Potency [6] | Potency [7] | Potency [17] | outcome [8] | Potency [9] | outcome [10] | Potency [11] | Potency [12] | Potency [13] | Potency [14] | Potency [15]

Cc1cccc(CN2CCN(C(c3ccccc3)c3ccc(Cl)cc3)CC2)c1 (centres undefined)
inactive: Potency [1] | Potency [16] | Potency [3] | Potency [4] | fluorescence, relative to Rose Bengal [5] -0.676% [at 18.6 µM] | fluorescence, % of fluorescein control [6] 0.0228% [at 18.6 µM] | fluorescence, % of triamterene [7] 0.0825% [at 18.6 µM] | fluorescence, % of fluorescent control [17] 0.431% [at 18.6 µM] | fluorescence, % of fluorescein [8] 0.0512% [at 18.6 µM] | fluorescence, % of fluorescent control [9] -0.0116% [at 18.6 µM] | activity change [10] -0.0053% [at 18.6 µM] | fluorescence, % of fluorescent control [11] 0.0211% [at 18.6 µM] | fluorescence, % of Rose Bengal [12] 0.0634% [at 18.6 µM] | fluorescence, % of fluorescent control [13] -0.0261% [at 18.6 µM] | fluorescence, % of fluorescein control [14] -0.0169% [at 18.6 µM] | Potency [18] | Potency [19]

O=C(Oc1cccc2cccnc12)c1ccccc1
inactive: Potency [1] | Potency [16] | Potency [3] | Potency [5] | Potency [6] | Potency [7] | Potency [17] | outcome [8] | Potency [9] | outcome [10] | Potency [11] | Potency [12] | Potency [13] | Potency [15] | Potency [19]

CCCCCCC[N+](CC)(CC)CCCCc1ccc(Cl)cc1
inactive: Potency [1] | Potency [16] | Potency [3] | fluorescence, relative to Rose Bengal [5] -0.305% [at 18.6 µM] | fluorescence, % of fluorescein control [6] -0.0059% [at 18.6 µM] | fluorescence, % of triamterene [7] 0.0756% [at 18.6 µM] | fluorescence, % of fluorescent control [17] -0.312% [at 18.6 µM] | fluorescence, % of fluorescein [8] 0.0325% [at 18.6 µM] | fluorescence, % of fluorescent control [9] -0.0966% [at 18.6 µM] | activity change [10] -0.0177% [at 18.6 µM] | fluorescence, % of fluorescent control [11] -0.544% [at 18.6 µM] | fluorescence, % of Rose Bengal [12] -0.101% [at 18.6 µM] | fluorescence, % of fluorescent control [13] -0.0851% [at 18.6 µM] | fluorescence, % of fluorescein control [14] 0.172% [at 18.6 µM] | fluorescence, % of fluorescent control [15] -0.0972% [at 18.6 µM] | Potency [18]

Oc1ccc(C2(c3ccc(O)cc3)CC3CC2C2CCCC32)cc1 (centres undefined)
active: Potency [2] 58.7 µM | Potency [4] 33 µM | Potency [19] 18.7 µM
inactive: Potency [1] | Potency [3] | Potency [5] | Potency [6] | Potency [7] | outcome [8] | Potency [9] | outcome [10] | Potency [11] | Potency [12] | Potency [13] | Potency [14]

CCN(Cc1cccnc1)C(=O)c1cccc(Cl)c1[C@]1(C)C(=O)N(Cc2ccc(OC)cc2OC)c2ccc(Cl)cc21
inactive: Potency [1] | Potency [3] | Potency [5] | Potency [7] | Potency [17] | outcome [8] | Potency [9] | outcome [10] | Potency [11] | Potency [12] | Potency [13] | Potency [14] | Potency [15]
active: Potency [16] 9.05 µM | Potency [4] 8.07 µM

CCOC(=O)O[C@]1(C(=O)OCCl)CC[C@H]2[C@@H]3CCC4=CC(=O)C=C[C@]4(C)[C@H]3[C@@H](O)C[C@@]21C
active: Potency [18] 0.0756 µM
inactive: Potency [1] | Potency [16] | Potency [3] | Potency [4] | Potency [5] | Potency [6] | Potency [7] | Potency [17] | outcome [8] | Potency [9] | outcome [10] | Potency [11] | Potency [12] | Potency [13] | Potency [15]

CCCCCCCCCCCCCCCC[N+](C)(C)CCN(Cc1ccc(OC)cc1)c1ncccn1
inactive: Potency [1] | Potency [16] | Potency [3] | fluorescence, relative to Rose Bengal [5] 0.0174% [at 18.6 µM] | fluorescence, % of triamterene [7] 0.0413% [at 18.6 µM] | fluorescence, % of fluorescent control [17] -0.0306% [at 18.6 µM] | fluorescence, % of fluorescein [8] -0.0029% [at 18.6 µM] | fluorescence, % of fluorescent control [9] -0.0676% [at 18.6 µM] | activity change [10] -0.0015% [at 18.6 µM] | fluorescence, % of fluorescent control [11] -0.016% [at 18.6 µM] | fluorescence, % of Rose Bengal [12] 0.665% [at 18.6 µM] | fluorescence, % of fluorescent control [13] -0.0338% [at 18.6 µM] | fluorescence, % of fluorescein control [14] -0.0114% [at 18.6 µM] | fluorescence, % of fluorescent control [15] 0.0553% [at 18.6 µM] | Potency [18] | Potency [19]
active: Potency [4] 11.4 µM

CCC(Cl)C(Cl)C(Cl)CC(Cl)C(Cl)C(C)Cl (centres undefined)
inactive: Potency [1] | Potency [16] | Potency [3] | Potency [5] | Potency [6] | Potency [7] | Potency [17] | outcome [8] | Potency [9] | outcome [10] | Potency [11] | Potency [12] | Potency [13] | Potency [15] | Potency [18]
active: Potency [4] 24.3 µM
